Results as given in PubChem BioAssay AID1224921 (Broad Institute, 2016).
Out of some 1,400 compounds screened, about 350 (25%) were called active. Another 2% or so got no clear call; they are omitted. How the calls were made is not given here. The list is a sample of the results. Potency and affinity values are given separately.

experiment: C. difficile growth inhibition, confirmation, 4-point retest (AID 1224921); conditions: Clostridioides difficile clinical isolate growth, OD600, 24 h, stronger effect = lower value; at 30 µM unless noted;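 further: plate controls were DMSO wells for no effect and levofloxacin 16 µg/mL wells for full effect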

Max activity, inactive:
COCC(=O)N1[C@@H]2c3ccc(-c4ccncc4)c(=O)n3C[C@@H]2[C@@H](CO)[C@@H]1C(=O)Nc1ccccc1 -4.68% [at 0.5 µM]
C[C@H](NC(=O)C[C@@H]1C[C@@H]2c3cc(NC(=O)NC4CCCCC4)ccc3O[C@@H]2[C@H](CO)O1)c1ccccc1 -12.5% [at 1.95 µM]
C[C@@H]1CN([C@@H](C)CO)C(=O)Cc2cc(N(C)C)ccc2O[C@@H]1CN(C)Cc1ccc(Oc2ccccc2)cc1 32.7%
C[C@H](CO)N1C[C@H](C)[C@@H](CN(C)Cc2ccccc2)Oc2ccc(N(C)C)cc2CC1=O 18.1%
C[C@@H]1CN([C@H](C)CO)C(=O)Cc2cc(N(C)C)ccc2O[C@@H]1CN(C)Cc1ccc(Oc2ccccc2)cc1 27.6% [at 35 µM]
C[C@H](CO)N1C[C@H](C)[C@@H](CN(C)Cc2ccc(C(F)(F)F)cc2)Oc2ccc(N(C)C)cc2CC1=O 14% [at 8 µM]
C[C@@H]1CN([C@@H](C)CO)C(=O)Cc2cc(NC(=O)C3CC3)ccc2O[C@@H]1CN(C)Cc1ccc(Oc2ccccc2)cc1 32.9%
C[C@@H]1CN([C@H](C)CO)C(=O)Cc2cc(N(C)C)ccc2O[C@@H]1CN(C)Cc1ccc(-c2ccccc2)cc1 13.4% [at 8 µM]
C[C@@H]1CN([C@H](C)CO)S(=O)(=O)c2ccc(C#Cc3ccccc3)cc2O[C@H]1CN(C)C(=O)Nc1ccccc1 8.1% [at 8 µM]
C[C@H](CO)N1C[C@H](C)[C@@H](CN(C)CC2CC2)Oc2cc(-c3ccc(F)cc3)ccc2S1(=O)=O 38%
Cc1ccccc1S(=O)(=O)N1[C@H](C#N)[C@@H](c2ccc(C#CC3CC3)cc2)[C@@H]1CO 26.6% [at 7.5 µM]
N#C[C@H]1[C@@H](c2ccc(C#CC3CCCC3)cc2)[C@@H](CO)N1S(=O)(=O)Cc1ccccc1 29.9% [at 8 µM]
CN(C)CC(=O)N1[C@H](C#N)[C@H](c2ccc(C#CC3CCCCC3)cc2)[C@@H]1CO 14.2% [at 8 µM]
CCCC#Cc1ccc([C@H]2[C@@H](CO)N(C(=O)C3CCCCC3)[C@H]2C#N)cc1 25.3% [at 8 µM]
N#C[C@H]1[C@@H](c2ccc(C#CC3CCCCC3)cc2)[C@@H](CO)N1S(=O)(=O)c1ccccc1 31.9% [at 8 µM]
CN(C)CC(=O)N1[C@@H](C#N)[C@H](c2ccc(C#CC3CCCCC3)cc2)[C@@H]1CO 22.7% [at 8 µM]
CCCC(=O)Nc1ccc2c(c1)C(=O)N(C)C[C@@H](OC)[C@H](C)CN(CC1CCOCC1)[C@H](C)CO2 -10.1%
CCC(=O)N[C@@H]1C=C[C@H](CC(=O)OC)O[C@H]1CO -12.4%
CN1CCN(C(=O)C[C@H]2C[C@H]3c4cc(NC(=O)Cc5ccncc5)ccc4O[C@H]3[C@H](CO)O2)CC1 13.8%
C[C@H](CO)N1C[C@H](C)[C@H](CN(C)Cc2ccc(C(F)(F)F)cc2)OCCCC[C@H](C)Oc2ccc(NC(=O)CCCN(C)C)cc2C1=O 31.1%
C[C@@H]1CN([C@@H](C)CO)C(=O)c2cc(/C=C/c3ccccc3)cnc2O[C@H]1CN(C)C(=O)NC1CCCCC1 -30.5% [at 8 µM]
CCCN1C[C@@H](C)[C@H](OC)CN(C)C(=O)c2cc(NC(=O)COC)ccc2OC[C@@H]1C 15%
COc1cccc(S(=O)(=O)Nc2ccc3c(c2)[C@@H]2C[C@H](CC(=O)NC4CCCCC4)O[C@H](CO)[C@@H]2O3)c1 27.9%
COc1ccccc1CNC(=O)C[C@@H]1C[C@@H]2c3cc(NC(=O)Nc4ccc(C(F)(F)F)cc4)ccc3O[C@@H]2[C@H](CO)O1 28.8%
COc1ccccc1CNC(=O)C[C@H]1C[C@H]2c3cc(NC(=O)Nc4ccc(C(F)(F)F)cc4)ccc3O[C@H]2[C@@H](CO)O1 26.5%
COc1ccccc1CNC(=O)C[C@H]1C[C@@H]2c3cc(NC(=O)Nc4ccc(C(F)(F)F)cc4)ccc3O[C@@H]2[C@H](CO)O1 28%
CCCN1C[C@H](C)[C@H](OC)CN(C)C(=O)c2cc(NC(=O)c3cccc(F)c3)ccc2OC[C@H]1C 8.18% [at 8 µM]
C[C@@H]1CN([C@H](C)CO)C(=O)c2ccccc2-c2ccccc2CO[C@H]1CN(C)C(=O)[C@H](C)c1ccccc1 15.9%
CC(C)CC#Cc1ccc2c(c1)O[C@@H](CN(C)CC1CCOCC1)[C@H](C)CN([C@H](C)CO)S2(=O)=O 29%
C[C@@H]1CN([C@H](C)CO)C(=O)Cc2cc(NC(=O)C3CC3)ccc2O[C@@H]1CN(C)Cc1ccc(Oc2ccccc2)cc1 25.1%
COc1ccccc1C#Cc1ccc2c(c1)O[C@H](CN(C)Cc1cccnc1)[C@@H](C)CN([C@@H](C)CO)S2(=O)=O 53.8%
CCS(=O)(=O)Nc1ccc2c(c1)C(=O)N(C)C[C@H](OC)[C@@H](C)CN(CC1CCCC1)[C@@H](C)CO2 -15.1% [at 8 µM]
C[C@@H]1CN([C@@H](C)CO)S(=O)(=O)c2ccc(C#CC3CCCCC3)cc2O[C@@H]1CN(C)Cc1cccnc1 69.7%
C[C@@H]1CN([C@H](C)CO)S(=O)(=O)c2ccc(-c3ccccc3)cc2O[C@H]1CN(C)Cc1ccncc1 33.9%
COc1ccccc1C#Cc1ccc2c(c1)O[C@@H](CN(C)Cc1cccnc1)[C@H](C)CN([C@@H](C)CO)S2(=O)=O 26.4%
CC(C)C#Cc1ccc([C@@H]2[C@@H](C#N)N(C(=O)C3CCC3)[C@H]2CO)cc1 32.2% [at 8 µM]
C[C@@H]1CN([C@@H](C)CO)S(=O)(=O)c2ccc(C3=CCCCC3)cc2O[C@H]1CN(C)Cc1ccncc1 29.4%
CCCC#Cc1ccc2c(c1)O[C@H](CN(C)Cc1ccncc1)[C@@H](C)CN([C@H](C)CO)S2(=O)=O 11.6%
